CHO-K1 Ca PAM – nonselective activator or artifact in parental CHO-K1 calcium assay; ATP EC20, Fluo-8 calcium fluorescence; 0% at ATP EC20, 100% at ATP max; activation, % at 3 µM; hit rate 0.02% among 360,000;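 active = activation above the run cutoff, the mean activation of all test compounds plus 3 SD, cut at about 40% in these data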;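 also: peak over basal fluorescence ratio in a 140 s read after ATP addition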
M1 PAM – human CHRM1 positive allosteric modulation. CHO-K1 hM1, Fluo-8 calcium fluorescence, ACh EC20; 0% = ACh EC20, 100% = maximal ACh. activation, % at 3 µM. hit rate 0.088% among 360,000; in the data active = activation above about 19%, passing the limit was not always enough
Target sequence (P11229 whole entry, looked up): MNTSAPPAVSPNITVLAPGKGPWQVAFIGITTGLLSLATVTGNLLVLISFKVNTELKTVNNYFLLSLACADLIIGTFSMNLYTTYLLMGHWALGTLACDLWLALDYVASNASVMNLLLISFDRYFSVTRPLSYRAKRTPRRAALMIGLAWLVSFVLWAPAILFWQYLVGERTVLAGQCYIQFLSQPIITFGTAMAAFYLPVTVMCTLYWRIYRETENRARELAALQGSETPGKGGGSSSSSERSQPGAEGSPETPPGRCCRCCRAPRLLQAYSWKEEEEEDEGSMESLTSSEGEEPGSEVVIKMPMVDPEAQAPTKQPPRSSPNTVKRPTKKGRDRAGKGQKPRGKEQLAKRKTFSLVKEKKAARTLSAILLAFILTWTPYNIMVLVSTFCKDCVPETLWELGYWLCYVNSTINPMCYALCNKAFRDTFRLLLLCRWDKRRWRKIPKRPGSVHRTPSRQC
CHRM1 antagonist – human CHRM1 antagonism. inhibition, % at 3 µM. hit rate 1.3% among 360,000. P11229. AID 588852. CHO-K1 hM1, Fluo-8 calcium fluorescence, ACh EC80 antagonist;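 active = percent inhibition above its own plate's cutoff, namely the mean of that plate's compound wells plus 3 SD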;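 also: peak over basal fluorescence ratio during 140 s after agonist addition; 0% = ACh EC80 plus DMSO and 100% = DMSO alone without agonist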
CHO-K1 Ca ag – nonselective activator or artifact in parental CHO-K1 cells | activation, % at 3 µM | Fluo-8 calcium fluorescence; scaled to maximal ATP response, vehicle zero | hit rate 0.48% among 360,000 | AID 602248; in the data active = activation above about 15%;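 also: untransfected CHO-K1 host cells lacking M1 receptor as counterscreen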
CHRM1 agonist – agonists of human M1 muscarinic receptor; P11229; CHO-K1 hM1, Fluo-8 calcium fluorescence, agonist mode; 0% DMSO, 100% acetylcholine EC100; activation, % at 3 µM; hit rate 0.33% among 360,000; AID 588814;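 active = activation above the run's mean compound activation plus 3 SD, cut at about 16% in these data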;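 also: peak over basal fluorescence ratio within a 140 s kinetic read after compound addition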
CHO-K1 Ca antag – M1 antagonist counterscreen hit in parental CHO-K1 cells; inhibition, % at 3 µM; hit rate 0.6% among 360,000; ATP-induced calcium, Fluo-8 fluorescence;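 active = inhibition above a per-plate cutoff, the plate's mean sample inhibition plus 3 SD, cut at about 24% in these data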;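 also: 0% = DMSO plus EC80 ATP and 100% = DMSO alone without ATP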
* = called active by the depositor. In the library only some 2.3% were active in any assay of this set; here they are far more common.

How did COc1ccc(S(=O)(=O)N(C)C[C@@H]2OCc3cnnn3CCCC(=O)N([C@@H](C)CO)C[C@@H]2C)cc1 do in these assays?
CHO-K1 Ca PAM: 18.6; M1 PAM: 28.5*; CHRM1 antagonist: -38.1; CHO-K1 Ca ag: 0.6; CHRM1 agonist: 4.9; CHO-K1 Ca antag: -6.0

Results for CCC(C(=O)NC1CCCCCC1)c1ccccc1 (stereo not given) ?
CHO-K1 Ca PAM: -24.6; M1 PAM: -3.5; CHRM1 antagonist: 1.5; CHO-K1 Ca ag: 0.1; CHRM1 agonist: -7.8; CHO-K1 Ca antag: 10.9

How did N#C/C(=C/c1cccc(O)c1)C(=O)NCc1ccc(Cl)cc1 do in these assays?
CHO-K1 Ca PAM: 11.2; M1 PAM: 2.2; CHRM1 antagonist: 28.1*; CHO-K1 Ca ag: 2.8; CHRM1 agonist: 17.4*; CHO-K1 Ca antag: -10.2

Results for CC[N+](C)(CC)CCOC(=O)C(O)(c1ccccc1)C1CCCCC1 (stereo not given) ?
CHO-K1 Ca PAM: 9.3; M1 PAM: -25.6; CHRM1 antagonist: 97.6*; CHO-K1 Ca ag: 0.0; CHRM1 agonist: -6.9; CHO-K1 Ca antag: -0.2

What do the screens show for `O=C(Nc1ccc(OC(F)F)cc1)Nc1cccc(C(F)(F)F)c1`?
CHO-K1 Ca PAM: -0.9; M1 PAM: -18.9; CHRM1 antagonist: 23.8*; CHO-K1 Ca ag: 9.8; CHRM1 agonist: 0.8; CHO-K1 Ca antag: 26.8*

What do the screens show for `COc1ccc(NS(=O)(=O)c2cccc(C(=O)NCC(c3ccc(OC)cc3)N3CCCC3)c2)cc1` (stereo not given)?
CHO-K1 Ca PAM: -1.8; M1 PAM: 2.3; CHRM1 antagonist: -4.0; CHO-K1 Ca ag: 5.2; CHRM1 agonist: -5.5; CHO-K1 Ca antag: 9.4

How did CC1(C(=O)Nc2cccnc2)Cc2c(-c3cccc(C(F)(F)F)c3)ccnc2O1 (stereo not given) do in these assays?
CHO-K1 Ca PAM: 3.8; M1 PAM: 8.8; CHRM1 antagonist: -9.1; CHO-K1 Ca ag: 0.2; CHRM1 agonist: 0.4; CHO-K1 Ca antag: -14.0

How did Cc1cnn(-c2cc(Oc3ccccc3)ncn2)c1 do in these assays?
CHO-K1 Ca PAM: -7.9; M1 PAM: -2.5; CHRM1 antagonist: 9.5; CHO-K1 Ca ag: -0.4; CHRM1 agonist: -1.5; CHO-K1 Ca antag: 25.0*

Results for Cc1c(Br)c([N+](=O)[O-])nn1C(C)C(=O)N1CCc2ccccc2C1 (stereo not given) ?
CHO-K1 Ca PAM: 6.5; M1 PAM: -23.5; CHRM1 antagonist: 72.6*; CHO-K1 Ca ag: 3.4; CHRM1 agonist: -5.8; CHO-K1 Ca antag: -6.1

How did CCC(C)NC(=S)Nc1ccc(C(=O)OC)cc1 (stereo not given) do in these assays?
CHO-K1 Ca PAM: 23.2; M1 PAM: 1.8; CHRM1 antagonist: -9.4; CHO-K1 Ca ag: 4.0; CHRM1 agonist: -6.9; CHO-K1 Ca antag: -5.2

What do the screens show for `CCCOc1ccc(CSc2nc3ccccc3[nH]2)cc1`?
CHO-K1 Ca PAM: -8.5; M1 PAM: -27.4; CHRM1 antagonist: 38.2*; CHO-K1 Ca ag: 11.6; CHRM1 agonist: -3.4; CHO-K1 Ca antag: 23.4

What do the screens show for `CC1(C)CC(=O)C2=C(C1)OC(N)=C(C#N)C2c1cc2c(cc1[N+](=O)[O-])OCO2` (stereo not given)?
CHO-K1 Ca PAM: -10.7; M1 PAM: -25.1; CHRM1 antagonist: 38.1*; CHO-K1 Ca ag: 2.9; CHRM1 agonist: -9.7; CHO-K1 Ca antag: 15.4

What do the screens show for `Cc1occc1-c1nnc(SCC(=O)NC2CCC(C)CC2)o1` (stereo not given)?
CHO-K1 Ca PAM: 8.2; M1 PAM: 5.4; CHRM1 antagonist: -6.7; CHO-K1 Ca ag: 0.9; CHRM1 agonist: -7.7; CHO-K1 Ca antag: -17.0

Results for CCCc1nnc(SCC(=O)Nc2nccs2)o1 ?
CHO-K1 Ca PAM: 13.2; M1 PAM: 20.8; CHRM1 antagonist: -14.3; CHO-K1 Ca ag: 0.4; CHRM1 agonist: 1.4; CHO-K1 Ca antag: -14.4

How did CSc1cccc(NC(=S)N(CCCN2CCCC2)Cc2cccs2)c1 do in these assays?
CHO-K1 Ca PAM: 25.8; M1 PAM: -24.0; CHRM1 antagonist: 36.4*; CHO-K1 Ca ag: 2.9; CHRM1 agonist: -7.0; CHO-K1 Ca antag: -17.8

How did O=C(CN1CCCCC1)Nc1nnc(-c2ccc([N+](=O)[O-])cc2)s1 do in these assays?
CHO-K1 Ca PAM: -5.5; M1 PAM: -7.2; CHRM1 antagonist: 12.7; CHO-K1 Ca ag: 0.0; CHRM1 agonist: -3.1; CHO-K1 Ca antag: 28.6*

What do the screens show for `CCOC(=O)C1CCN(C(=O)COC(=O)/C=C/c2ccccc2)CC1`?
CHO-K1 Ca PAM: 1.1; M1 PAM: 12.2; CHRM1 antagonist: -9.9; CHO-K1 Ca ag: 0.0; CHRM1 agonist: 4.7; CHO-K1 Ca antag: -4.1

Results for c1ccc2c(c1)OC(CCCN1CCCCC1)c1ccccc1S2 (stereo not given) ?
CHO-K1 Ca PAM: 8.6; M1 PAM: -23.6; CHRM1 antagonist: 46.0*; CHO-K1 Ca ag: 1.7; CHRM1 agonist: -5.2; CHO-K1 Ca antag: 11.7

What do the screens show for `O=C(NC1CCCC1)C1c2ccccc2OCC(=O)N1C1CC1` (stereo not given)?
CHO-K1 Ca PAM: 8.5; CHO-K1 Ca ag: 1.6; CHO-K1 Ca antag: -5.2

Results for COc1ccc(S(=O)(=O)N2CCc3ccccc32)cc1C(=O)O ?
CHO-K1 Ca PAM: 22.7; M1 PAM: 5.4; CHRM1 antagonist: -15.3; CHO-K1 Ca ag: 1.6; CHRM1 agonist: -4.8; CHO-K1 Ca antag: -17.3

What do the screens show for `CCCN(CCC)CC(=O)Nc1cccc2c1OCO2`?
CHO-K1 Ca PAM: 10.1; M1 PAM: 12.3; CHRM1 antagonist: -12.4; CHO-K1 Ca ag: 0.7; CHRM1 agonist: -2.7; CHO-K1 Ca antag: -7.6

Results for Cc1cccc(C)c1C(=NCCN(C)C)c1ccccc1 ?
CHO-K1 Ca PAM: 24.6; M1 PAM: -24.1; CHRM1 antagonist: 75.0*; CHO-K1 Ca ag: 1.1; CHRM1 agonist: -6.4; CHO-K1 Ca antag: -13.7

Results for CC(=O)Nc1cccc(-c2nc3ccc(NC(C)=O)cc3s2)c1 ?
CHO-K1 Ca PAM: 22.0; M1 PAM: 8.0; CHRM1 antagonist: 5.2; CHO-K1 Ca ag: 1.1; CHRM1 agonist: -5.1; CHO-K1 Ca antag: -9.5

Results for C=CCN(C(=O)CN1CCOCC1)c1nc(C)c(-c2ccccc2)s1 ?
CHO-K1 Ca PAM: -2.1; M1 PAM: 1.6; CHRM1 antagonist: -2.9; CHO-K1 Ca ag: -0.2; CHRM1 agonist: -4.6; CHO-K1 Ca antag: -3.0

How did CC(C)C(O)(C#CCN1CCCCCC1)c1ccccc1 (stereo not given) do in these assays?
CHO-K1 Ca PAM: 18.9; M1 PAM: -33.1; CHRM1 antagonist: 86.7*; CHO-K1 Ca ag: 1.1; CHRM1 agonist: -13.8; CHO-K1 Ca antag: -3.3

What do the screens show for `CSc1ccccc1NC(=O)CN1CCN(S(=O)(=O)c2ccccc2[N+](=O)[O-])CC1`?
CHO-K1 Ca PAM: 16.3; M1 PAM: 5.2; CHRM1 antagonist: -5.3; CHO-K1 Ca ag: 11.0; CHRM1 agonist: 2.1; CHO-K1 Ca antag: 9.0

How did COc1ccc(C(=O)C2CCCN(Cc3cccc4c3OCO4)C2)cc1OC (stereo not given) do in these assays?
CHO-K1 Ca PAM: 9.3; M1 PAM: -32.4; CHRM1 antagonist: 29.2*; CHO-K1 Ca ag: -0.3; CHRM1 agonist: -13.0; CHO-K1 Ca antag: -7.6

From PubChem
